# TLR9-MyD88 block – inhibitors of TLR9-MyD88 association in cells, primary screen, cell-based, CHO, BLA complementation, fluorescence; inhibition, % at 4.98 µM; CCF4 FRET ratio; actives 0.21% (n = 340,000);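 active = inhibition above the mean over all tested compounds plus 3 SD, cut at about 21% in these data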;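 also: 0% = DMSO only wells and 100% = clavulanate BLA inhibitor control wells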
# Exocytosis inh – LAMP-1 surface exposure blockers, TALL-104 cells – cell-based, flow cytometry, MLPCN library, primary screen. TALL-104 LAMP-1 surface exposure; cells stimulated with thapsigargin and PMA. inhibition, % at 10 µM. actives 0.66% (n = 360,000). AID 651702, 2012;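 active = inhibition above about 55%, limit read from the data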
# TLR4 MyD88 comp – inhibitors of TLR4-MyD88 association in cells, primary screen, cell-based, HeLa CL3-4, BLA complementation, FRET ratio | Toll-like receptor 4 (Homo sapiens) + Myeloid differentiation primary response protein … | HeLa CL3-4 TLR4/MyD88 BLA complementation | inhibition, % at 8.4 µM | actives 0.18% (n = 200,000) | AID 861, 2007; in the data active = inhibition above about 25%;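 also: 0% = vehicle and 100% = reference inhibitor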
# NOD2-RIPK2 inh – NOD2-RIPK2 binding disruptors in cells, primary screen, fluorescence, CHO cells, BLA complementation. actives 0.38% (n = 360,000). AID 624267, 2012. CCF4 ratio. inhibition, % at 4.98 µM. Receptor-interacting serine/threonine-protein kinase 2 (Homo sapiens), O43353; in the data active = inhibition above about 21%;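 also: 0% = vehicle only and 100% = reference blocker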
# Target sequence (O43353 whole entry, looked up): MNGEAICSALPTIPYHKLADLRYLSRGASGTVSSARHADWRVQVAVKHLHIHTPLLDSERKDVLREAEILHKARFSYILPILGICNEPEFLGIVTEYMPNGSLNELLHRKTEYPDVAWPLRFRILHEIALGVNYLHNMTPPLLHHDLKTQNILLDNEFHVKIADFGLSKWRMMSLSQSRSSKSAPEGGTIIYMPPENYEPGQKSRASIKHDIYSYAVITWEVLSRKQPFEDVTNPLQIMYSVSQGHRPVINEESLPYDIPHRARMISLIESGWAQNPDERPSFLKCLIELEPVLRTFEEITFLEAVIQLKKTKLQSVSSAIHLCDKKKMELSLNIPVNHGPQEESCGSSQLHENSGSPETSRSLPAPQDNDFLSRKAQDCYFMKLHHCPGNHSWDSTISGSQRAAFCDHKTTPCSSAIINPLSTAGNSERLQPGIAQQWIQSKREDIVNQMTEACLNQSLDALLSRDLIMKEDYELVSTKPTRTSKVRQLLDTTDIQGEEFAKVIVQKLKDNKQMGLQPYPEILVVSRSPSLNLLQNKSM
# PRMT1 inh – PRMT1 methyltransferase inhibitors, primary screen, biochemical, fluorescence polarization | inhibition, % at 2.79 µM | actives 1.3% (n = 370,000) | Protein arginine N-methyltransferase 1 (Homo sapiens), Q99873 | recombinant PRMT1, activity-based probe fluorescence polarization;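 active = inhibition above about 21% made by adding two undisclosed values, limit read from the data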
# ABHD5-PLIN5 inh – ABHD5-PLIN5 interaction inhibitors, primary screen, cell lysate, split luciferase complementation, luminescence; inhibition, % at 4 µM; Perilipin-5 (Homo sapiens) + 1-acylglycerol-3-phosphate O-acyltransferase ABHD5 (Homo …; actives 0.78% (n = 360,000); AID 602281, 2012; Split G. princeps luciferase complementation, 4 h;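 active = inhibition above the mean inhibition across every tested compound plus 3 SD, cut at about 22% in these data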;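 also: 0% = DMSO only wells and the 100% control is not disclosed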
# * marks the source's active call; other numbers are inactive results; x = not tested or not shown. Sampled rows, rich in hits. Any-hit rate of the full collection: about 2.6%.
SMILES,TLR9-MyD88 block,Exocytosis inh,TLR4 MyD88 comp,NOD2-RIPK2 inh,PRMT1 inh,ABHD5-PLIN5 inh
CCCCCCCCN1C(=O)[C@@H](CC(=O)NCC2CCCCC2)C[C@@]2(C(=O)OC)C1=C[C@H](C1CCCC1)O[C@@H]2C,x,x,x,x,1.2,x
CCC(=C(c1ccc(OC)cc1)c1ccc(OC)cc1)c1cn(CC(O)CN(CCO)CCO)c2ccccc12 (configuration not stated),-8.1,72.3*,6.2,-6.3,1.0,11.6
O=C(COC(=O)c1cc(-c2cccc3ccccc23)nc2ccccc12)NC1CCS(=O)(=O)C1 (configuration not stated),-1.9,-3.2,-4.3,-5.9,25.1*,0.7
CCCCCCCCS(=O)c1sc2nc3c(cc2c1N)CCCC3 (configuration not stated),5.1,-1.5,-9.1,10.1,23.9*,-2.0
CCCCC(=O)NNC(=O)c1c(O)c2ccccc2[nH]c1=O,-3.4,-5.2,x,-3.9,-3.4,-3.4
CN(C)c1nc(=NCc2cccs2)ss1,3.0,65.4*,x,0.9,10.6,77.8*
COc1[nH]c(/N=C/c2ccccc2)c(C#N)c1C#N,8.0,-0.8,-6.4,-1.8,59.2*,4.5
O=C(/C(=C/c1cccnc1)n1ccnc1)c1ccc(Cl)cc1Cl,-4.1,95.6*,x,-1.5,-3.6,6.5
CCCCCCCC[n+]1cccc2c3ccccc3ccc21,-3.3,28.3,15.1,-2.4,3.8,16.7
COc1ccc(S(=O)(=O)N2CCCCCC2)c2ccccc12,x,x,x,x,-4.8,x
COC(=O)Cn1c(=NC(=O)c2cc(-c3cccs3)nc3ccccc23)sc2cc(S(N)(=O)=O)ccc21,-1.4,19.5,-21.2,-14.1,1.1,25.8*
COc1ccc(Cl)cc1NC(=O)CSc1nnc(Cc2ccc(C)cc2)c(=O)[nH]1,-6.2,-1.2,x,-6.4,23.8*,5.6
CCN1CCN(C2=C(NS(=O)(=O)c3ccc(Br)cc3)C(=O)c3ccccc3C2=O)CC1,4.1,-1.2,x,3.5,22.1*,-21.2
CCOc1ccc(NC(=O)CN2CCCN(c3ccc(OC)cc3)CC2)cc1,x,x,x,x,3.8,x
COc1ccc(N2CCN(CCCNC(=O)CCc3cccc(F)c3)CC2)cc1,x,x,x,x,4.2,x
O=C(NC(=S)Nc1cccc(O)c1)C1CCCCC1,-9.6,62.0*,x,-12.6,0.2,-8.0
Cc1ccc(NC(=O)c2ccc(OCC3CCCO3)cc2)cc1Cl (configuration not stated),-3.9,8.8,x,-8.3,0.3,-0.8
CC(NC(=O)OC(C)(C)C)C(=O)Oc1cc2oc(=O)cc(-c3ccccc3)c2cc1Cl (configuration not stated),31.4*,1.0,11.2,39.1*,x,-4.0
O=C(C#Cc1ccccc1)c1ccc([N+](=O)[O-])cc1,-3.8,79.2*,3.2,4.3,15.7,6.5
O=C(CN1CCN(c2ccc(O)cc2)CC1)Nc1ccc2c(c1)OCCO2,0.6,14.8,6.1,-12.5,24.1*,4.3
CCCCN(C)CCn1c(=S)[nH]c2ccc(N3CCOCC3)cc2c1=O,-0.7,-4.7,-1.8,2.8,23.6*,-4.8
Clc1cccc(CNc2nc(-c3cccnc3)nc3ccccc23)c1,-6.3,99.2*,x,4.9,-2.5,4.1
c1ccc(CNc2nc(NCc3ccccc3)c3ccccc3n2)cc1,-10.0,60.8*,x,1.1,x,11.3
Cc1cccc(N(C(=O)c2snc(C(N)=O)c2N)C(C(=O)NCC2CCCO2)c2ccc(N(C)C)cc2)c1 (configuration not stated),1.5,97.1*,x,-10.2,2.6,0.1
C[C@@H]1CN([C@@H](C)CO)C(=O)CCCn2cc(nn2)CO[C@H]1CN(C)S(C)(=O)=O,x,x,x,x,-3.4,x
SMILES,TLR9-MyD88 block,Exocytosis inh,TLR4 MyD88 comp,NOD2-RIPK2 inh,PRMT1 inh,ABHD5-PLIN5 inh
O=C(CC(Nc1ccc(Cl)cc1)C(=O)O)c1ccccc1 (configuration not stated),-3.3,0.7,0.0,-0.8,13.1,22.1*
CCOc1ccc(N(C)C(=O)CCc2nnc3ccc(NCc4ccco4)nn23)cc1,2.0,-4.7,x,-0.7,1.7,18.0
O=C(O)c1cccc(-n2cccc2/C=C/[N+](=O)[O-])c1,-3.2,-2.7,x,-1.2,26.4*,11.5
Cc1[nH]c(C(=O)O)c(C#N)c1C(=O)c1ccccc1,0.6,13.9,x,5.3,-2.5,-0.2
O=[N+]([O-])c1ccc(-c2ccc(/C=N/c3c(-c4ccco4)nc4ccccn34)o2)cc1,2.4,-0.1,6.3,2.7,22.9*,-1.8
Cc1ccccc1N1C(=O)CC(c2c[nH]c3ccccc23)C1=O (configuration not stated),-4.0,-2.2,-5.8,-2.8,5.3,2.2
CC(NC(=O)Cc1cccs1)c1ccc2c(c1)OCO2 (configuration not stated),-5.5,0.2,-10.4,-2.0,5.2,-4.2
CCCCCCCCNS(=O)(=O)CC1NCc2ccc(C)cc21 (configuration not stated),x,x,x,x,1.3,x
COC(=O)[C@]12C[C@H](CC(=O)N3CCN(C(=O)c4ccco4)CC3)C(=O)N(Cc3ccc4c(c3)OCO4)C1=C[C@H](COCc1ccccc1)O[C@@H]2C,x,x,x,x,-5.5,x
S=C(NCC1CCCCC1)OC1CCC12CCC(c1ccccc1)CC2 (configuration not stated),x,x,x,x,3.3,x
NC(N)=NN=C(c1ccc(F)cc1)c1ccc(C(F)(F)F)cc1,3.6,57.0*,x,9.2,-2.7,2.6
O=S(=O)(c1ccc(N=C2NN=C(c3cc(F)ccc3F)CS2)cc1)N1CCOCC1,x,-1.1,-8.1,-5.5,54.8*,12.4
O=C1NN(c2ccccc2)C(=O)/C1=C\c1ccccc1OCC(=O)N1CCOCC1,6.2,-4.6,-4.2,-2.2,21.2*,-0.3
CCOC(=O)N1CCN(C(=O)CN2C(=O)NC(c3ccccc3)(c3ccccc3)C2=O)CC1,-5.3,-8.6,x,-11.9,3.2,5.8
Cc1cc(C(=O)Nc2c(F)cc(F)cc2Br)c(C)o1,-5.2,3.2,6.6,-12.0,-2.2,23.0*
O=c1[nH]c2cc3c(cc2cc1CN(CCc1ccccc1)Cc1nnnn1CC1CCCO1)OCO3 (configuration not stated),4.6,-1.4,-9.1,10.2,-4.6,-10.8

# From PubChem BioAssay
